Assay outcomes as filed in PubChem BioAssay.
IL-1B inflam inh = inflammasome signaling inhibition, IL-1 beta readout; THP-1 LPS/ATP IL-1B secretion, AlphaLISA, 16 h; stronger effect = lower value; activity change, % at 57.5 µM; actives 4.7% (n = 360,000); AID 743279; in the data active means activity change below about -50%; inconclusive means mostly about -30% to -49%
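THP-1 cells pretreated 1 hr with compounds (up to 57.5 uM final), then stimulated with LPS (250 ng/mL final) plus ATP (1.25 mM final); secreted IL-1B measured by AlphaLISA after 16 hr, decreased signal indicating inhibition.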
TDP1 cell noCPT = qHTS for Inhibitors of human tyrosyl-DNA phosphodiesterase 1 (TDP1): qHTS in cells in absence of CPT; actives 15% (n = 420,000); DT40 Tdp1-/- hTDP1 cells, no CPT, ATP luminescence, 48 h; Potency, µM (highest dose often 46.2 µM), most hits filed as inhibitors; further: nearly all actives have a fitted effect of over 55% in size
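DT40 Tdp1-/-;hTDP1 cells, no CPT (DMSO vehicle only), 400 cells/well; compounds pin-transferred; ≥48 hr, 37 °C; CellTiter-Glo 30 min RT dark, luminescence read.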
Giardia kill = kills Giardia lamblia; Giardia lamblia trophozoite viability; activity change, % at 7.66 µM, hits read low; actives 0.15% (n = 340,000); AID 540267; in the data active means activity change below about -80%; inconclusive means between about -30% and that limit;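 further: parasites exposed to compound for two days anaerobically before the ATP read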
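Compounds were tested on trophozoites seeded at 100 cells/well and held 48 hrs at 37 deg C anaerobically. An ATP-based luminescent kit measured the remaining live cells.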
TDP1 cell CPT = growth inhibition of DT40 Tdp1-/-;hTDP1 cells with camptothecin (screen for TDP1 inhibitors). chicken DT40 Tdp1-/-;hTDP1 cells + 20 nM CPT, ATP luminescence, 48 h. Potency, µM (titrated, usually from 46.2 µM), most hits filed as inhibitors. actives 12% (n = 420,000). AID 686979; further: nearly all actives have a fitted effect of over 55% in size
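Chicken DT40 Tdp1-/- cells complemented with human TDP1, 400 cells/well, exposed to compounds plus 20 nM camptothecin for at least 48 h at 37 C; viability read as ATP content by CellTiter-Glo luminescence.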
TDP1 block = inhibitors of human tyrosyl-DNA phosphodiesterase TDP1; recombinant TDP1, AlphaScreen DNA substrate cleavage; Q9NUW8; actives 0.28% (n = 350,000); AID 485290; Potency, µM (doses to about 130 µM), hits mostly inhibitors; further: nearly all actives have a fitted effect of over 40% in size
Target sequence (Q9NUW8 whole entry, looked up): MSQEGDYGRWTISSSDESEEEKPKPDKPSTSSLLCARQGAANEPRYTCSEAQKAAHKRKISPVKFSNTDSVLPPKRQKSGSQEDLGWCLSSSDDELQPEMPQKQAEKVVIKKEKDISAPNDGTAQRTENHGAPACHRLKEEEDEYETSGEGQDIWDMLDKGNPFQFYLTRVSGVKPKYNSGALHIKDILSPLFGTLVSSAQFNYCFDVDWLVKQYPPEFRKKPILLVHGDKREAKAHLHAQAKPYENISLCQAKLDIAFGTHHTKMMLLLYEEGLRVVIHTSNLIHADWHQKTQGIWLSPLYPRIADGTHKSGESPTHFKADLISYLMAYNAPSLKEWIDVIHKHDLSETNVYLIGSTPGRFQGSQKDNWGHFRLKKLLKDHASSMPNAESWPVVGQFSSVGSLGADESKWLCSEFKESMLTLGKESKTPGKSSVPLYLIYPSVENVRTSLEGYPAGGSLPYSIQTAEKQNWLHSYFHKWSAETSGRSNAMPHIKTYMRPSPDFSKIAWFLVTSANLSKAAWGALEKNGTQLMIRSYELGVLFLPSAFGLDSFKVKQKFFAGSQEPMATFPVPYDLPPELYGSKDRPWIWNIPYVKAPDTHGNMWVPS
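AlphaScreen read-out: signal falls as enzyme removes the 3' tyrosine-FITC from a 5'-biotinylated DNA oligo (15 nM, 5 min, RT). Enzyme was E. coli-made recombinant Tdp1 at 1 nM, exposed to compound for 15 min beforehand; beads 10 ug/ml, 10 min.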
ELG1 repair inh = inhibitors of ELG1-dependent DNA repair in HEK293T cells; Potency, µM (doses to about 46.1 µM), most hits filed as inhibitors; actives 2.3% (n = 330,000); HEK293T ELG1-luciferase reporter, luminescence, 16 h; DNA damage induced by 5-fluorouridine; further: nearly all actives have a fitted effect of over 55% in size
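5-Fluorouridine DNA damage + compound/DMSO, 2,000 cells/well, 16 h, 37 °C/5% CO2. ONE-Glo, 30 min RT, luminescence. Readout = decrease in reporter signal.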
Large screens that a line does not name were inactive. The list is not random: actives were taken first. Their share in the collection is about 19%. Unless noted, the call rests on the fitted dose curve; in most records, active means well fitted curve in the direction sought with a large enough effect; inconclusive means small, poorly fitted or top-dose-only effect, or another doubt; inactive means no such curve, though single readings can be large; an effect the other way counts as inactive or inconclusive.

CCc1cccc(C)c1NC(=O)c1cc(CN2CCCC2)on1	none (no result: IL-1B inflam inh, Giardia kill, ELG1 repair inh)
O=C(Cn1cnc([N+](=O)[O-])c1)NC1CCCC1	none
CNC(=S)N/N=C/C1=CCC2CC1C2(C)C (centres undefined)	TDP1 cell noCPT inconclusive, TDP1 cell CPT 7.31µM
COc1cccc2sc(N3CCN(C(=O)CS(=O)(=O)c4ccc(Cl)cc4)CC3)nc12	TDP1 cell noCPT 18.4µM, TDP1 cell CPT 16.4µM (no result: IL-1B inflam inh, Giardia kill, ELG1 repair inh)
COc1ccc(CN2CCN(C(=O)c3ccc(-c4ccccc4)cc3)CC2)c(OC)c1OC	TDP1 cell noCPT inconclusive, TDP1 cell CPT inconclusive
Cc1ccccc1-n1c(SCC(=O)Nc2ccccc2Cl)nc2n[nH]c(C)c2c1=N	TDP1 cell noCPT 18µM, TDP1 cell CPT 16µM
CCOC(=O)[C@@H]1[C@H]2COc3ccccc3[C@H]2N2C(=O)N(c3ccc(Cl)cc3)C(=O)[C@]12C	TDP1 cell noCPT 20.6µM, TDP1 cell CPT inconclusive (no result: TDP1 block)
Cc1cc(Cl)ccc1OC(C)C(=O)NCCCn1ccnc1 (centres undefined)	none
COc1ccc(CNC(=O)CSc2n[nH]c(-c3ccc(OC)cc3)n2)cc1	TDP1 cell noCPT 13µM, TDP1 cell CPT 9.2µM (no result: IL-1B inflam inh, Giardia kill, ELG1 repair inh)
COc1ccc(CCn2ccc(O)c(Cc3c(F)cccc3Cl)c2=O)cc1OC	ELG1 repair inh inconclusive
COc1ccccc1N1CCN(C(=O)c2ccc(CN3CCOCC3)cc2)CC1	TDP1 cell noCPT inconclusive, TDP1 cell CPT inconclusive
CSc1ccc(C(=O)C2CCCN(S(=O)(=O)N(C)C)C2)cc1 (centres undefined)	TDP1 cell noCPT inconclusive, ELG1 repair inh inconclusive
CN(C)CCn1c(=O)n(Cc2ccccc2)c(=O)c2c3c(sc21)CCCCC3	IL-1B inflam inh -64, TDP1 cell noCPT inconclusive (no result: TDP1 block)
Cc1ccc(CNC(=O)c2ccc(S(=O)(=O)N3CCCCCC3)cc2)cc1	TDP1 cell noCPT 4.11µM, TDP1 cell CPT 20.6µM (no result: Giardia kill, TDP1 block, ELG1 repair inh)
COc1cccc(/C=C2\SC(N3CCC(C)CC3)=NC2=O)c1OC	TDP1 cell CPT inconclusive (no result: TDP1 block)
CC(=O)c1ccc(NCC2COc3ccccc3O2)c([N+](=O)[O-])c1 (centres undefined)	TDP1 cell noCPT 13µM, TDP1 cell CPT inconclusive, ELG1 repair inh inconclusive
O=C(CSC1=Nc2ccccc2C2CC=NN12)Nc1ccc(F)cc1Cl (centres undefined)	TDP1 cell noCPT inconclusive, TDP1 cell CPT inconclusive
COc1ccc(NC(=O)[C@H](Cc2ccccc2)N2Cc3ccccc3C2=O)cc1OC	none (no result: IL-1B inflam inh, Giardia kill, ELG1 repair inh)
CC(=O)c1ccc(F)c(-c2cc(C)cc3c2OC(CNC(=O)Cn2nc(C)nc2C)C3)c1 (centres undefined)	none (no result: IL-1B inflam inh, Giardia kill, TDP1 block, ELG1 repair inh)
COc1ccc(N2CCN(C(=O)CCc3c[nH]c4ccccc34)CC2)cc1	TDP1 cell noCPT inconclusive
O=C(CCNc1ccccc1)c1cccc([N+](=O)[O-])c1	TDP1 cell noCPT 16.4µM, TDP1 cell CPT 18.4µM, ELG1 repair inh inconclusive
COc1ccc(C(=O)NC(=O)COC(=O)C2COc3ccccc3O2)cc1 (centres undefined)	none
Cc1ccc(CSCCC(=O)N2CCN(c3ccc(F)cc3)CC2)cc1	none (no result: IL-1B inflam inh, Giardia kill, ELG1 repair inh)
Cc1ccc2[nH]c3nc(CCCn4ccnc4-c4ccccc4)nnc3c2c1	none (no result: IL-1B inflam inh, TDP1 cell noCPT, Giardia kill, TDP1 cell CPT, ELG1 repair inh)
CC1Cc2cc(S(=O)(=O)CCC(=O)NCc3ccco3)ccc2N1C(=O)C1CC1 (centres undefined)	TDP1 cell noCPT 2.9µM, TDP1 cell CPT 6.5µM
O=C(CCC(=O)N1CCN(c2ccc(O)cc2)CC1)c1cccs1	TDP1 cell noCPT 23µM, TDP1 cell CPT inconclusive
